Source: PubChem BioAssay
Most compounds without a hit are left out; they make up all but 21% or so of the library.
Cycloheximide cs: Cycloheximide Counterscreen for Small Molecule Inhibitors of Shiga Toxin | cell reporter, cycloheximide protein synthesis inhibition counterscreen | max response, % | hit rate 12% among 300,000 | AID 2314, 2010; in the data active = max response mostly above about 13%, no sharp cut-off; inactive = mostly below about 14%; note: read at 38.3 µM for the half of the compounds with a filed dose; 0% is about no effect
Shiga toxin inh: A qHTS for Small Molecule Inhibitors of Shiga Toxin. hit rate 9.2% among 290,000. Vero cells, Shiga toxin protein synthesis inhibition reporter. inhibition, % at 38.7 µM; in the data active = inhibition mostly above about 28%, no sharp cut-off; inactive = mostly below about 43%; note: 0% is about no effect
Pf growth 96h: Primary qHTS for delayed death inhibitors of the malarial parasite plastid, 96 hour incubation; P. falciparum luciferase reporter growth, 96 h; Potency, µM (titrated, usually from 28.7 µM), inactives show top-dose activity change, negative = inhibition, most hits filed as inhibitors; hit rate 6.9% among 320,000; note: potency is the fitted concentration of half-maximal effect; % is set by controls: 0 for no effect and ±100 for the full control effect
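96 h incubation, 37 C, 5% CO2, of luciferase-reporter P. falciparum-infected RBCs (2% hematocrit, 0.05% parasitemia final) with test compounds; endpoint luminescence.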
Pf growth 48h: Primary qHTS for delayed death inhibitors of the malarial parasite plastid, 48 hour incubation | Potency, µM (highest dose often 28.7 µM), for the others: at the top dose activity change, negative = inhibition, hits mostly inhibitors | hit rate 5.9% among 310,000 | P. falciparum luciferase growth in erythrocytes, 48 h; note: potency is the fitted concentration of half-maximal effect; % is set by controls: 0 for no effect and ±100 for the full control effect
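A one-generation exposure of luciferase-tagged malaria parasites in RPMI 1640/Albumax erythrocyte culture, 37 C and 5% CO2. Inhibition is inferred from decreased luminescence after adding detection reagent.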
* = called active by the depositor; ? = inconclusive; . = no result given; + = active, no number. Unless noted, calls come from the whole dose curve; as a rule, active = well fitted inhibition curve with a large enough effect; inconclusive = small, poorly fitted or top-dose-only effect, or another doubt; inactive = no such curve, though single readings can be large or run the other way.

SMILES	Cycloheximide cs	Shiga toxin inh	Pf growth 96h	Pf growth 48h
C=CCn1c(C(C)(C)C)nc2ccccc21	-2	-5	-27%	1%
COc1cc(NS(=O)(=O)c2ccc(C(=O)O)cc2)c2nc(C)ccc2c1	-2	-2	.	.
O=[N+]([O-])c1ccccc1Oc1ccccc1Cl	15*	20	-20%	?
O=C(CN1CCc2ccccc2C1)Nc1ccccc1C(F)(F)F	-2	-3	3%	-3%
Cc1cc(C)c(Cc2c(C)nc3c(C(=O)NCc4ccco4)cnn3c2C)c(C)c1	-2	3	12µM*	.
CCNS(=O)(=O)c1ccc(Br)c(C(=O)OC(C)C(=O)NCC2CCCCC2)c1 (configuration not stated)	.	.	-15%	19%
Fc1ccc(C2CCCN2Cc2nc(Cc3ccccc3)no2)cc1 (configuration not stated)	-1	-5	-11%	?
CCOC(=O)c1cc(C#N)c(N2CCN(C)CC2)nc1-c1ccccc1	-3	-8	?	?
CCSc1nc(=O)n(-c2ccccc2)c(C)c1C(C)=O	16*	33*	-9%	37%
COc1ccc(/C=N/Nc2snc(SC)c2C#N)cc1OC	35*	98*	90%	4.1µM*
Cc1ccc2nc(NC(=O)CN3C(=O)NC4(CCCCC4)C3=O)sc2c1	.	.	8%	-2%
CC1(C(=O)Nc2c(F)c(F)c(F)c(F)c2F)CC1(Br)Br (configuration not stated)	-1	10	?	?
NS(=O)(=O)c1ccc(N=NN2CCCCC2)cc1	52*	56*	34%	65%
O=C(COc1ccc2c3c(c(=O)oc2c1)CCC3)N1CCCC1	-2	-3	?	15%
Fc1ccccc1CSc1nnc(-c2ccccc2)o1	50*	75*	.	258%
Cc1ccc(C)c(CS(=O)(=O)c2cn(CC(=O)N3CCC(C)CC3)c3ccccc23)c1	-5	-8	5.2µM*	?
C/C=C/c1ccc(OCC(=O)Nc2cc(S(=O)(=O)N3CCOCC3)ccc2N2CCCC2)c(OC)c1	.	.	?	13µM*
COc1cccc(NC(=O)c2cnc(SC)nc2C)c1	10	5	53%	-15%
N#CCC(=O)Nc1ccc(C(=O)NCC2(N3CCOCC3)CCCCC2)cc1	.	.	10µM*	12µM*
CCCCCCCCCCOC(=O)Cn1c(COc2cccc(C)c2)[n+](C)c2ccccc21	-4	.	5.2µM*	?
CCN1C(=O)/C(=C\c2ccco2)C(C(=O)OC)=C1C	-4	-14	-2%	?
O=C1CSC(c2cn(-c3ccccc3)nc2-c2cc3ccccc3oc2=O)N1Cc1ccco1 (configuration not stated)	15	16	?	10µM*
O=C(CSc1ccc(Cl)cc1)Nc1ccc(NC(=O)c2ccco2)cc1	8	17	37%	16%
Brc1ccc(COc2ncnc3ccccc23)cc1	7	-3	-25%	0%
Cc1ccc(-n2cccn2)cc1	-1	-7	-25%	10%
SMILES	Cycloheximide cs	Shiga toxin inh	Pf growth 96h	Pf growth 48h
Cc1ccc(S(=O)(=O)Nc2cc(C(F)(F)F)ccc2N2CCOCC2)cc1	-6	16	13µM*	?
O=C(Cc1c(Cl)cccc1Cl)N/N=C/c1cccnc1	-1	-12	-30%	-20%
O=C(Nc1ccccc1)N1CCC(C(=O)N2CCN(c3ccccc3F)CC2)CC1	-2	-4	?	8%
Cc1nnc(NC(=O)C2=COCCO2)s1	.	.	32%	36%
CCNC(=S)N(CCc1ccc(S(N)(=O)=O)cc1)C1CC(=O)N(c2ccccc2)C1=O (configuration not stated)	1	2	10µM*	?
N#C/C(=N\Nc1ccc(S(=O)(=O)N2CCc3ccccc32)cc1)C(N)=S	1	-3	?	?
C/C(=N/OC(=O)C1CC1)c1cc(-c2ccc(Cl)cc2)no1	18*	29	203%	325%
Cc1cccnc1NC(=O)CCc1nnc2ccc(N3CCC4(CC3)OCCO4)nn12	-1	0	24%	19%
CN(C(=O)COc1ccc(Cl)cc1Cl)c1nnc(C23CC4CC(CC(C4)C2)C3)s1	-5	-10	13µM*	?
FC(F)Oc1ccc(NC(=S)NCC2COc3ccccc3O2)cc1 (configuration not stated)	-2	-6	34%	16%
COC(=O)c1ccccc1NC(=O)c1nc(S(=O)(=O)Cc2ccccc2)ncc1Cl	-10	-2	?	18%
O=C(c1ccccc1Br)N1CCCC(c2nc(-c3cccs3)no2)C1 (configuration not stated)	36*	114*	12%	7%
CCn1ccnc1CN1CCC(n2nccc2NC(=O)c2ccccc2OC)CC1	-3	-6	-11%	16%
Cc1ccc(C(=O)N(Nc2nc3ccccc3s2)C(=O)c2ccc(C)cc2)cc1	10*	18	?	11%
CCN1CCN(C(=S)Nc2cccc(C(F)(F)F)c2)CC1	1	-2	9.3µM*	19%
CCN(CC)C(=O)C1CCN(C(=O)c2oc3ccc(C)cc3c2C)CC1	17*	16	-21%	25%
O=C(NCC1CCCO1)c1nn2cccnc2c1Cl (configuration not stated)	24*	28*	3%	65%
Cc1csc(SCC(=O)Nc2ccccc2)n1	11*	66*	8%	0%
CCc1ccccc1NC(=O)CN1CCN(C(=O)CN2C(=O)NC3(CCCC3)C2=O)CC1	.	.	-6%	?
Cc1ccc(C2CCN(C(=S)NC3CCCCC3)C2)cc1 (configuration not stated)	20*	70*	?	-2%
CC1CCCCC12NC(=O)N(CC(=O)N1CCN(S(=O)(=O)/C=C/c3ccccc3)CC1)C2=O (configuration not stated)	.	.	?	10µM*
Cc1ccc(C(=O)NC(=S)Nc2ccc3[nH]c(=O)[nH]c3c2)c(C)c1	-2	-2	?	15%
CCOc1ccc(N(CC(=O)NC2CCCCC2)C(=O)CCC(=O)Nc2nccs2)cc1	-2	4	-16%	7.4µM*
O=S(=O)(Nc1ccc2c(c1)nc1n2CCN(Cc2ccccc2)C1)c1ccc(Cl)cc1	-3	-5	38%	9.3µM*
Cc1cc(N2C(=O)C(O)=C(C(=O)c3ccc(C)o3)C2c2ccc([N+](=O)[O-])cc2)no1 (configuration not stated)	-1	6	?	-17%
O=C(NCCc1ccccc1)c1ccc(Cn2c(SCc3cccc(F)c3)nc3cccnc32)cc1	.	.	3.3µM*	9.3µM*
CCOc1ccc(NC(=O)C(c2ccccn2)N(C(=O)CCl)c2ccc(F)cc2)cc1 (configuration not stated)	32*	+	347%	?
C/C(=C\c1ccc2c(c1)OCO2)C(=O)c1c(C)cc(C)[nH]c1=O	-1	-11	?	7%
